Max fluorescein-equivalent concentration data for 57 molecules are collected here from PubChem BioAssay AID593 (National Center for Advancing Translational Sciences (NCATS), 2007).

The campaign covered roughly 59,000 compounds. About 540 (0.92%) were called active. Another 33% or so got no clear call; they are omitted. No stated cut-off is given here; in the data, active means max fluorescein-equivalent concentration above about 10 nM; inconclusive means between about 1.1 nM and that limit; inactive means weaker than that. Many of the other results were omitted from the sample, so actives are more common in it than they were.

The nature of the experiment: qHTS Assay for Spectroscopic Profiling in Fluorescein Spectral Region. The following applies: Compound autofluorescence, 480/540 nm; max fluorescein-equivalent concentration: stronger effect = higher value; outcome: fluorescein-equivalent. From the text:
NIH Molecular Libraries Screening Centers Network [MLSCN]
NIH Chemical Genomics Center [NCGC]
Occasionally, the artifactual effect may originate from the compound's own spectral or other biophysical properties which generally tend to track its assay concentration. Pre-screening/profiling the library with respect to the compounds' spectral properties should help one exclude false positives early on. While the most informative fluorescent profiling data set is obtained by performing a full excitation and emission scan of each well by using a monochromator-based plate reader, such an approach is practical only on a very limited scale as scanning each well requires long time. An alternative approach, applied here, is to perform plate reader scans using selected excitation and emission wavelength pairs to generate a multidimensional relational database that correlates compound concentration and the respective relative fluorescence intensity at a given wavelength set. A standard curve of fluorescein present on each plate as six-point concentration series, was used to compute a normalized fluorescence response, termed dye-equivalent concentration, for each compound at each concentration.
NCGC Assay Protocol Summary:
100 mM Tris buffer, pH 8.0
The wells in columns 1 through 4 of a Kalypsys polypropylene 1536-well compound plate were filled with standard solutions of fluorophore corresponding to the spectral region of interest. Solutions of Fluorescein were placed in the following wells: Q1, R1: 3 mM, Q2, R2: 300 uM, Q3, R3: 30 uM, Q4, R4: zero (DMSO), S1, T1: 3 uM, S2, T2: 900 nM, S3, T3: 300 nM, S4, T4: zero (DMSO).
Six uL of buffer were dispensed to 1536-well Greiner black plates. Compounds and dye standards (23 nL) were transferred via Kalypsys PinTool. The plates were incubated for 15 min at room temperature, and then read on ViewLux (Perkin-Elmer) High-throughput CCD imager using 480 nm and 540 nm excitation and emission filter set.
Keywords: NIH Roadmap, MLSCN, MLI, MLSMR, qHTS, NCGC, Fluorescein, Fluorescent Profiling.
Regarding `CCOc1ccc2cc(C#N)c(SCC(=O)OC)nc2c1`, the max fluorescein-equivalent concentration result is “inactive”.

With `CCOc1ccc2nc(N3CCCN(C(=O)Nc4ccccc4C)CC3)c(C#N)cc2c1`, the max fluorescein-equivalent concentration was 29 nM (active).

For the molecule `CCOC(=O)c1csc(NC(=O)c2ccc(S(=O)(=O)N3CCCC3)cc2)n1`, the max fluorescein-equivalent concentration entry is “inactive”.

Consider `COc1ccc(-c2ccc(-c3noc(-c4ccncc4)n3)c(OC)n2)cc1`, for which the max fluorescein-equivalent concentration result is “inactive”.

Regarding `Cn1c(SCC(=O)c2cccs2)nnc1-c1ccco1`, the max fluorescein-equivalent concentration entry is “inactive”.

As for `CCNc1ncc2nc(CCc3ccccc3)c(=O)n(-c3ccc(OC)cc3)c2n1`, the max fluorescein-equivalent concentration result was “inactive”.

For the molecule `COc1ccc(C(=O)N(Cc2ccc(N(C)C)cc2)C2CCS(=O)(=O)C2)cc1` (configuration not stated), the max fluorescein-equivalent concentration result was “inactive”.

As for `CC(Sc1nncs1)C(=O)NCc1ccc2c(c1)OCO2` (configuration not stated), the max fluorescein-equivalent concentration entry was “inactive”.

Turning to `CN(c1ccccc1)c1ccc(/C=c2\s/c(=C(/C#N)C(=O)C(C)(C)C)n(Cc3ccco3)c2=O)cc1`, the max fluorescein-equivalent concentration was 34 nM (active).

As for `Cn1c(=O)c2[nH]c(NCC3CCCO3)nc2n(-c2ccccc2)c1=O` (configuration not stated), the max fluorescein-equivalent concentration entry was “inactive”.

For the molecule `Cc1ccc(C(c2nnnn2CS(=O)(=O)c2ccc(C)cc2)N2CCC(C(N)=O)CC2)cc1` (configuration not stated), the max fluorescein-equivalent concentration result is “inactive”.

For the molecule `COc1cccc(-c2cc(NCCc3c[nH]c4ccc(OC)cc34)ncn2)c1`, the max fluorescein-equivalent concentration result was “inactive”.

`CN(C)/C=C1/Nc2ccccc2C1=O`: the max fluorescein-equivalent concentration entry was “inactive”.

As to `O=C(c1ccncc1)N1CCC2(CCCN(C(c3ccccc3)c3ccccc3)C2)CC1`, the max fluorescein-equivalent concentration result was “inactive”.

Consider `CC(Sc1nc2ccccc2c(=O)n1Cc1ccco1)C(=O)c1ccccc1` (configuration not stated), for which the max fluorescein-equivalent concentration entry was “inactive”.

In the case of `CN1CCN(C(=O)c2ccc(NS(=O)(=O)c3ccccc3)cc2)CC1`, the max fluorescein-equivalent concentration result was “inactive”.

For `O=c1c(-c2cccs2)nc2cnc(Oc3ccccc3)nc2n1-c1ccccc1`, the max fluorescein-equivalent concentration result is “inactive”.

Turning to `Cc1ccc2nc(CC(=O)c3ccc4ccccc4c3)c(=O)[nH]c2c1`, the max fluorescein-equivalent concentration entry is “inactive”.

For `CC1(C)C(=O)C2(CCCCC2)C(=O)OC1c1cccs1` (configuration not stated), the max fluorescein-equivalent concentration entry was “inactive”.

On to `CN1CCC2(CC1)CCN(S(=O)(=O)c1ccccc1)CC2`, for which the max fluorescein-equivalent concentration entry is “inactive”.

Consider `Nc1ccc2c3c(cccc13)C(=O)NC2=O`, for which the max fluorescein-equivalent concentration was 2000 nM (active).

Regarding `Cc1ccccc1C(=O)Nc1cccc(-c2nnc(SCC(=O)O)n2C)c1`, the max fluorescein-equivalent concentration result was “inactive”.

In the case of `CCOC(=O)N1CC=C2C(C#N)=C(N)C(C#N)(C#N)[C@H](c3cccs3)[C@H]2C1`, the max fluorescein-equivalent concentration was 12 nM (active).

As for `COc1ccccc1N1CCN(c2nc3ccccc3n3nnnc23)CC1`, the max fluorescein-equivalent concentration was 12 nM (active).

In the case of `COc1cccc(C(=O)c2cc3ccc(O)cc3oc2=O)c1`, the max fluorescein-equivalent concentration result is “inactive”.

Regarding `CS(=O)(=O)N(C(=O)NC(=O)NC1CCS(=O)(=O)C1)C1CCCCC1` (configuration not stated), the max fluorescein-equivalent concentration result is “inactive”.

`O=S(=O)(NCCOc1cccc2cccnc12)c1ccc(F)cc1`: the max fluorescein-equivalent concentration entry was “inactive”.

Regarding `O=C(Nc1ccccc1F)C1C2C=CC3(O2)C1C(=O)N(c1cccnc1)C3C(=O)NC1CCCCC1` (configuration not stated), the max fluorescein-equivalent concentration result is “inactive”.

As to `N#CC1=C(N)Oc2n[nH]c(CSc3ccccc3)c2C12C(=O)Nc1ccccc12` (configuration not stated), the max fluorescein-equivalent concentration result was “inactive”.

As to `CCN1CCN(C(=O)CN(C)S(=O)(=O)c2ccc(OC)cc2)CC1`, the max fluorescein-equivalent concentration entry is “inactive”.

With `CCOC(=O)CSc1nc2sc3c(c2c(=O)[nH]1)CC(C)(C)OC3`, the max fluorescein-equivalent concentration entry is “inactive”.

For the molecule `O=C(NCc1ccco1)c1sc2cccc(F)c2c1Cl`, the max fluorescein-equivalent concentration result is “inactive”.

Take `CCCn1c(O)c(CN2CCCC(C)C2)c(C)c(C#N)c1=O` (configuration not stated): the max fluorescein-equivalent concentration was 65 nM (active).

Turning to `Fc1ccccc1CCNc1nnnn1-c1ccccc1`, the max fluorescein-equivalent concentration result was “inactive”.

As for `CC(=O)/C(=N\N=C(N)N)c1ccccc1`, the max fluorescein-equivalent concentration result is “inactive”.

For the molecule `CCOC(=O)C1(Cc2ccc(O)cc2)NC(c2ccccc2F)C2C(=O)N(C)C(=O)C21` (configuration not stated), the max fluorescein-equivalent concentration entry is “inactive”.

For the molecule `CCOC(=O)c1cc2n(c1N)-c1ccccc1C2=O`, the max fluorescein-equivalent concentration is 780 nM (active).

`COc1cccc(Nc2ncc3ncc(=O)n(C4CC4)c3n2)c1`: the max fluorescein-equivalent concentration entry was “inactive”.

On to `CCN(CC)c1ccc2oc(=O)c(C)nc2c1`, for which the max fluorescein-equivalent concentration is 140 nM (active).

For the molecule `COc1ccc(-c2nc(SCC(=O)N3CCOCC3)n[nH]2)cc1`, the max fluorescein-equivalent concentration entry is “inactive”.

Take `Cc1csc(NC(=O)CN2CCCCCC2)n1`: the max fluorescein-equivalent concentration result is “inactive”.

Take `O=C(N1CCOCC1)N1CCOCC1`: the max fluorescein-equivalent concentration result was “inactive”.

With `COc1cc(OC)cc(C(=O)Nc2ccc(-c3nc4ccccc4o3)c(O)c2)c1`, the max fluorescein-equivalent concentration result was “inactive”.

For the molecule `CSCCC(Nc1nc2ccccc2s1)C(=O)O` (configuration not stated), the max fluorescein-equivalent concentration entry is “inactive”.

Turning to `O=S(=O)(c1cccs1)N1CCN(Cc2ccccc2)CC1`, the max fluorescein-equivalent concentration result is “inactive”.

In the case of `CNC(=O)c1cc2c(ccc3ccccc32)oc1=N`, the max fluorescein-equivalent concentration result was “inactive”.

With `O=C(c1cnccn1)N1CCC2(CCN(Cc3cc(C(F)(F)F)cc(C(F)(F)F)c3)CC2)CC1`, the max fluorescein-equivalent concentration entry was “inactive”.

On to `COc1ccccc1Cc1nc(-c2ccc(C)cc2)no1`, for which the max fluorescein-equivalent concentration entry was “inactive”.

Turning to `CC(=O)c1ccc(N2C(=NC(=O)C(C)C)SC3CS(=O)(=O)CC32)cc1` (configuration not stated), the max fluorescein-equivalent concentration result is “inactive”.

In the case of `COc1ccc(C2C3=C(CC(C)(C)CC3=O)Oc3ncn4nc(-c5cccnc5)nc4c32)cc1OC` (configuration not stated), the max fluorescein-equivalent concentration result was “inactive”.

Regarding `CCCCCCn1c(CN2CCCC(C)C2)nc2c1c(=O)n(C)c(=O)n2C` (configuration not stated), the max fluorescein-equivalent concentration entry is “inactive”.

Regarding `CC(C)NC(=O)N1CC[C@@]2(CCCN(C(=O)c3cccc(F)c3)C2)C1`, the max fluorescein-equivalent concentration is 780 nM (active).

As for `CCn1c(Cc2ccccc2)nnc1SCC(=O)Nc1ccccc1`, the max fluorescein-equivalent concentration entry is “inactive”.

On to `O=C(NCCc1ccco1)c1nn(Cc2ccccc2)c(=O)c2ccccc12`, for which the max fluorescein-equivalent concentration entry is “inactive”.

As to `C=CCNC(=O)C12CC3CC(C1)CC(C(=O)NCC=C)(C3)C2`, the max fluorescein-equivalent concentration result was “inactive”.

As for `N=c1c2c3c(sc2ncn1N)CCCCC3`, the max fluorescein-equivalent concentration entry is “inactive”.

As for `COc1ccc2oc(=O)c(C(=O)O)cc2c1`, the max fluorescein-equivalent concentration was 19 nM (active).
